# Reference: ChEMBL document CHEMBL3433997, “St. Jude Leishmania screening dataset” (2016)
# Key:
# Format in all cases: functional
# [1] = target: Solute carrier family 2, facilitated glucose transporter member 1 (Homo sapiens) (UniProt P11166); experiment: ST_JUDE_LEISH: Cytotoxicity at 2uM final concentration against transgenic Leishmania Mexicana promastigotes LmGLUT1 that are glucose transport deficient and complemented with the human glucose transporter GLUT1. Activity is measured by DNA content using SYBR green in vitro
# [2] = target: Hexose transporter 1 (Plasmodium falciparum) (UniProt O97467); experiment: ST_JUDE_LEISH: Cytotoxicity at 2uM final concentration against transgenic Leishmania Mexicana promastigotes LmPfHT that are glucose transport deficient and complemented with the Plasmodium falciparum hexose transporter. Activity is measured by DNA content using SYBR green in vitro
# [3] = target: Glucose transporter (Leishmania mexicana) (UniProt O61059); experiment: ST_JUDE_LEISH: Cytotoxicity at 2uM final concentration against transgenic Leishmania Mexicana promastigotes LmGT2 that are glucose transport deficient and complemented with the L. Mexicana glucose transporter 2. Activity is measured by DNA content using SYBR green in vitro
# Solute carrier family 2, facilitated glucose transporter member 1 (Homo sapiens), sequence (P11166 whole entry): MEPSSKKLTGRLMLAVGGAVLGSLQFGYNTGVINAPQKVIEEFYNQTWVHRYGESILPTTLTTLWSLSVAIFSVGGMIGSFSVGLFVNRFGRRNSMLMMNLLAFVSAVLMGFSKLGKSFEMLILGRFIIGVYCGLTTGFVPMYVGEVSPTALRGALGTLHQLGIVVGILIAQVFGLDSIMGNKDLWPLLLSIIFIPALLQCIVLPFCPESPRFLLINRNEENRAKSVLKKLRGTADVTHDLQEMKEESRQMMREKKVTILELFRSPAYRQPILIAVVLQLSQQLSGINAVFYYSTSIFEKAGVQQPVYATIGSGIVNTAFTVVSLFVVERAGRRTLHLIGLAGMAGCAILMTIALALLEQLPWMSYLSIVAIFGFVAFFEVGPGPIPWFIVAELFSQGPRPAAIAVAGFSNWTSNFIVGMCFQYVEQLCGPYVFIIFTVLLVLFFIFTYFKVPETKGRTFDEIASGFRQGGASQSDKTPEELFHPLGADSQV
SMILES,inhibition [1] [%],inhibition [2] [%],inhibition [3] [%]
Cc1cc2c(cc1C(F)(F)F)N(C(=O)Nc1ccc(C(=O)NCCN3CCCC3)cc1)CC2,1.29,1.86,-0.08
CN(C(=O)C1(c2ccc(Cl)cc2)CC1)C1CCN(CCCCCNC(=O)/C=C/c2ccc(Cl)c(Cl)c2)CC1,0.14,-0.37,4.56
O=C(Nc1ccccc1C(F)(F)F)Nc1nn(Cc2c(F)cccc2Cl)cc1Br,5.53,4.7,3.18
CCCCn1c(Sc2ccc(C#N)c([N+](=O)[O-])c2)nnc1-c1cc(OC)cc(OC)c1,0.5,3.21,0.45
COc1cc(-n2cnc3cc(-c4ccc(Cl)cc4)sc3c2=O)ccc1OCCN1CCC(c2cccc(NC(C)=O)c2)CC1,6.68,3.81,3.05
Cc1cccc2nc(-c3ccc(-c4ccc(CN5CCCC5CN)cc4)cc3)[nH]c12 (stereo not drawn),6.95,6.96,4.26
Cc1cc(OCc2ccccc2)c(OCc2ccccc2)cc1C(O)CN(C)Cc1ccccc1 (stereo not drawn),0.44,1.08,-0.1
COc1ccc2nccc([C@@H](O)CN3CCC(NC(=O)c4ccc(Cl)c([N+](=O)[O-])c4)CC3)c2c1,13.3,8.44,0
C=C[C@]1(C)C[C@@H](OC(=O)c2cncn(COC)c2=O)[C@]2(C)[C@H](C)CC[C@]3(CCC(=O)[C@H]32)[C@@H](C)[C@@H]1O,-0.03,-0.92,0.15
CN1CCN(CCCN(Cc2ccc(-c3cccc(CNCc4ccc5c(c4)OCO5)c3)cc2)C(=O)NC2CCCCC2)CC1,4.38,1.35,0.88
COc1ccc(CCn2c(=N)c(C(=O)NCc3ccccc3)cc3c(=O)n4cccc(C)c4nc32)cc1,12.7,13.6,7.48
O=C(Nc1ccc(OC2CCN(Cc3ccsc3)CC2)c(Cl)c1)c1ccco1,2.93,5.95,4.7
FC(F)(F)c1cc(Nc2ccc(Oc3ccccc3)cc2)c2cc(-c3ccncc3)ccc2n1,-0.25,0.41,-0.05
O=C(Nc1cccc(-c2cccc(-c3nc4cc(F)ccc4[nH]3)c2)c1)c1c[nH]cn1,-0.8,-0.5,-1.75
OCC1CCN(Cc2cccc(-c3ccc(-c4nc5cc(C(F)(F)F)ccc5[nH]4)cc3)c2)CC1,1.05,0.48,1.4
COc1ccc2nc(C)cc(Nc3ccc(Oc4ccc5ccccc5c4)c(Cl)c3)c2c1,7.14,7.63,1.45

SMILES,inhibition [1] [%],inhibition [2] [%],inhibition [3] [%]
O=C(NC1CCN(c2ccnc3cc(Cl)ccc23)C1)c1ccc(F)cc1 (stereo not drawn),2.4,2.61,4.18
CN1CCN(c2ccnc3ccc(NC(=O)Cc4ccc5ccccc5c4)cc23)CC1,0.96,2.53,2.12
CC(=O)Nc1ccc(CN2CCCN(c3cc(NC(=O)c4cccc(C)c4)ccn3)CC2)cc1,8.6,11.9,10.9
CN(C)c1ccc(OCCCCCCOc2ccccc2)cc1,1.32,1.77,1.98
CCCCC(=O)Nc1cc(=O)[nH]c2nc(-c3ccc(Cl)cc3)nn12,-1.02,3.54,-0.39
CN(C)CCNC(=O)c1ccc2c(c1)ncn2-c1cc(OCc2ccccc2C(F)(F)F)c(C(N)=O)s1.CN(C)CCNC(=O)c1ccc2ncn(-c3cc(OCc4ccccc4C(F)(F)F)c(C(N)=O)s3)c2c1,2.32,1.7,1.86
CC(C)(C)c1cc(C(=O)N2CCC(c3ccccn3)CC2)n(Cc2ccccc2)n1,0.22,1.08,-0.6
Cc1cc(N2CCC(NS(=O)(=O)c3ccccc3)CC2)nc(Nc2cccc(C#N)c2)n1,44.5,41.9,45.6
Cc1nc2ccc3ccc(CNc4ccc(C#N)cc4)cc3c2c(=O)[nH]1,50.2,39.6,56
O=c1cc(NCCCNCc2cc3ccccc3s2)[nH]c2ccccc12,4.89,6.01,3.82
COc1ccc(CN(C)CCCc2ccc(NC(=O)c3cccc4c(O)c5ccccc5nc34)cc2)cc1OC,6.56,3.71,1.93
CCCCCc1cc(OC(C)=O)c2c(c1)OC(C)(C)C=C2C1=CCN(Cc2ccccc2)CC1,1.74,1.45,-1.92
Cc1ccc2[nH]c(-c3ccc(C=CC(=O)NC4CCN(Cc5ccccc5)CC4)cc3)nc2c1,2.64,3.29,5.84
COc1cc2nc(Cl)nc(Nc3ccncc3)c2cc1OC,0.52,-0.73,-1.27
Cc1cc(CNC(=O)[C@H](CC2CCCCC2)Nc2ccc(C#N)c3ccccc23)c(C(F)(F)F)o1,1.15,1.57,-1.16
